FLuc modulator – firefly luciferase modulation, counter-screen for miR-21 project | purified FLuc, Km substrates, luminescence inhibition | Potency, µM (series often up to 57.5 µM), without a hit: at the top dose activity change, negative = inhibition, most hits filed as inhibitors | 6.9% of 360,000 active;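 further: plate controls were vehicle for no effect and reference inhibitor for full effect; nearly all actives have a fitted effect of over 55% in size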
Target sequence (P08659 whole entry, looked up): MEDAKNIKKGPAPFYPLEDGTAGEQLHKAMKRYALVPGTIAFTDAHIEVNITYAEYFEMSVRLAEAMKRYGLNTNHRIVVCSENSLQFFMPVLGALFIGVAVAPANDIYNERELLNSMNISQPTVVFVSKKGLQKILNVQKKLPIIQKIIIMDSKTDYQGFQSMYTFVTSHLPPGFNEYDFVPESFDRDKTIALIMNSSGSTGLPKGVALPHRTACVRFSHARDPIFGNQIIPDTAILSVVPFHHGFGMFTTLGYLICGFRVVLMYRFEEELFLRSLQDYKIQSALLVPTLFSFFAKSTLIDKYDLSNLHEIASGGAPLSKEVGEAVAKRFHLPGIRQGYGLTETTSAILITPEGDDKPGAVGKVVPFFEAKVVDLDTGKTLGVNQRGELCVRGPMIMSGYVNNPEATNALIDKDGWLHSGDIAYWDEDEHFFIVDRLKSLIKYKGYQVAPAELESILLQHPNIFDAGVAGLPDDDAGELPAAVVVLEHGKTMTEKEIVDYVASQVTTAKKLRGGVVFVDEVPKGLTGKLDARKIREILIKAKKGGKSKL
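Purified P. pyralis luciferase, 10 nM final, with Km-level 10 uM D-luciferin and 10 uM ATP in 50 mM Tris acetate pH 7.5, 10 mM Mg acetate, 0.01% Tween-20, 0.05% BSA; 6-point qHTS titration about 60 µM downward; luminescence read.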
SMN2 splice enh – enhancers of SMN2 splice variant expression; Potency, µM (doses to about 46.1 µM), for inactives: top-dose activity change, positive = activation, hits mostly activators; 2.8% of 210,000 active; HEK293 SMN2-luciferase splicing reporter, luminescence, 30-36 h; further: % of control where 0% means no effect; nearly all actives have a fitted effect of over 55% in size
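HEK293 cells carry an SMN2 […]–luciferase reporter in which exon 7 inclusion puts luciferase in frame. Cells were plated 10-12 h before compound addition, then incubated 30-36 h at 37C. ONE-Glo luminescence was read; sodium butyrate at 4.5 mM final served as control.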
ELG1 genotoxic – genotoxicity induction in ELG1-luciferase HEK293T cells; HEK293T ELG1-luciferase reporter, luminescence, 16 h; Potency, µM (highest dose often 46 µM), without a hit: at the highest dose activity change, positive = activation, hits mostly activators; 1.3% of 330,000 active; further: % of control where 0% means no effect; nearly all actives have a fitted effect of over 60% in size
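Screening used a luciferase reporter fused to human ELG1 in HEK293T cells. Luminescence was read on a CCD plate imager after 16 hr exposure and 30 min ONE-Glo incubation.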
Rab9 promoter act – activators of Rab9 promoter | Huh7 Rab9 promoter-luciferase reporter, luminescence, 24 h | Potency, µM (series often up to 9.22 µM), without a hit: at the highest dose activation, negative = inhibition, actives largely listed as activators | 2.8% of 320,000 active | AID 485297; further: % of control where 0% means no effect; nearly all actives have a fitted effect of over 60% in size
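Stable Rab9-luc Huh7, 1500 cells/well, 2 h settle; cmpd in DMSO, 24 h, 37 °C/5% CO2; luciferase reagent 10 min RT; luminescence.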
ELG1 DNA repair – blocks ELG1-dependent DNA repair in HEK293T cells; HEK293T ELG1-luciferase reporter, luminescence, 16 h; DNA damage induced by 5-fluorouridine; Potency, µM (top dose mostly 46.1 µM), without a hit: at the top dose activity change, negative = inhibition, actives largely listed as inhibitors; 2.3% of 330,000 active; further: on the % scale 0 is the no-effect control and ±100 the full control effect; nearly all actives have a fitted effect of over 55% in size
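DMSO vehicle served as the neutral condition. Each well held 2,000 cells given 5-fluorouridine plus compound; after 16 hr at 37 °C/5% CO2, ONE-Glo was added and luciferase measured 30 min later.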
NPC1 prom act – activates the NPC1 promoter | Huh7 NPC1 promoter luciferase reporter, 24 h | 2.4% of 320,000 active | Potency, µM (highest dose often 9.22 µM), for the others: at the top dose activation, usual class: activators | AID 485313; further: % of control where 0% means no effect; nearly all actives have a fitted effect of over 60% in size
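NPC1 promoter–luciferase Huh7 cells; 24 h compound; luminescence.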
* marks the source's active call; other numbers are inactive results; ? = inconclusive; . = not tested or not shown. This is a sample that favours compounds with a hit; in the whole collection about 9.4% have one here. The call rests on the fitted dose curve; in most records, active means well fitted curve in the direction sought with a large enough effect; inconclusive means small, poorly fitted or top-dose-only effect, or another doubt; inactive means no such curve, though single readings can be large; an effect the other way counts as inactive or inconclusive. Potency means the concentration at half of the fitted maximal effect.

SMILES	FLuc modulator	SMN2 splice enh	ELG1 genotoxic	Rab9 promoter act	ELG1 DNA repair	NPC1 prom act
CC(C)c1cc(C(=O)N/N=C/c2ccoc2)cs1	12µM*	.	?	?	?	?
COc1ccc2c(c1)cc1c(=O)n(CC(=O)NC3CC3)nc(C)n12	3.2%	-4.2%	.	.	.	.
CCOc1ccccc1Nc1ncnc2c1cnn2-c1ccc(C)cc1	15.1µM*	.	.	.	.	.
COc1ccc(NC(=O)c2c(C)oc3ccc(O)c(CN4CCN(Cc5ccccc5)CC4)c23)cc1Cl	-1.5%	-14.0%	.	.	.	.
O=C(O)c1cccc(NC(=S)N/N=C/c2cccc(O)c2)c1	2.13µM*	4.7%	-0.8%	17.9%	?	13.8%
Cc1cccc(NC(=O)/C=C/c2ccc(Cl)cc2)n1	1.07µM*	3.55µM*	1.0%	2.24µM*	?	3.98µM*
CCS(=O)(=O)c1ccc2oc(Nc3ccccc3Br)nc2c1	9.53µM*	.	10.3µM*	2µM*	?	2.51µM*
O=S(=O)(c1ccccc1)N1CCN(c2nc3ccccc3s2)CC1	5.1%	-4.1%	?	?	?	21.4%
COc1ccc2[nH]cc(CCNC(=O)c3cnn(-c4ccccc4Cl)c3C3CCN(C(=O)OC(C)(C)C)CC3)c2c1	-2.2%	.	.	.	.	.
COc1cccc2cc(-c3nc(-c4cccs4)cs3)c(=O)oc12	5.36µM*	14.1µM*	?	3.55µM*	?	3.55µM*
Nc1nnc(-c2ccc(Cl)cc2Cl)s1	12µM*	.	?	?	?	25.3%
Cn1c(=O)c2sccc2n2c(CCC(=O)Nc3ccc(F)cc3)nnc12	-1.0%	-11.1%	.	.	.	.
Clc1cccc(CSc2ccc(-c3ccco3)nn2)c1	21.3µM*	25.7%	8.5%	27.0%	0.0%	11.7%
CCc1ccccc1NC(=O)CN(Cc1ccccc1)S(=O)(=O)c1ccc2nc(C)sc2c1	1.8%	.	.	.	.	.
Cc1cccc(NC(=O)/C(C#N)=C/c2ccc(Cl)cc2)n1	2.39µM*	.	-3.3%	-0.1%	5.0%	1.0%
O=C(Nc1ccccc1C(=O)NC(Cc1c[nH]c2ccccc12)C(=O)O)c1ccco1 (stereo not given)	-6.6%	3.1%	-0.1%	-0.3%	7.4%	-1.6%
O=C(NNC(=O)c1ccccc1O)c1ccc(Cl)cc1	9.53µM*	17.7%	?	?	?	?
COc1cc(NC(=O)c2cccs2)ccc1NC(=O)c1ccco1	?	11.2µM*	18.4µM*	?	?	29.6%
CCCn1nc(NC(=O)c2ccco2)c2cc3cc(C)ccc3nc21	?	.	-8.5%	10.3%	?	16.2%
COc1cc2c(cc1OC)CN(c1ccc(C(F)(F)F)cn1)CC2	16.9µM*	.	?	17.2%	?	26.7%
COc1ccc(-c2n[nH]c(C)c2-c2ccc(Cl)cc2)c(O)c1OC	2.3%	17.9%	-34.3%	-4.8%	11.6µM*	-3.2%
NC(=S)NNC(=O)c1cccc(Br)c1	5.0%	23.7%	0.3%	-3.6%	13.0%	-6.2%
O=C(Cc1ccc(-c2ccccc2)cc1)Nc1ccccc1	-1.4%	.	?	15.8%	-2.3%	3.0%
O=C(NC(=S)NCC1COc2ccccc2O1)c1ccccc1 (stereo not given)	?	-32.7%	-0.3%	-0.4%	-6.4%	-0.1%
O=C(Nc1ccc(OC(F)(F)F)cc1)NC1COc2ccccc2C1 (stereo not given)	-4.4%	.	.	.	.	.
SMILES	FLuc modulator	SMN2 splice enh	ELG1 genotoxic	Rab9 promoter act	ELG1 DNA repair	NPC1 prom act
O=C(Nc1ccc2c(c1)OCCO2)N1CCN(c2ccc(F)cc2)CC1	-16.3%	-50.4%	20.5%	-5.6%	?	6.0%
Cc1nn(-c2nnc(NC3CCCCC3)nn2)c(C)c1Br	4.26µM*	12.6µM*	18.4µM*	2.24µM*	?	2.24µM*
COCCCNC(=S)N1CCCN(c2nc3cc(C)ccc3cc2C#N)CC1	?	-53.6%	-13.7%	0.4%	20.6µM*	-1.6%
Cc1ccc(C(=O)c2sc(Nc3ccccc3)c(S(=O)(=O)c3ccccc3)c2N)c(C)c1	1.8%	.	.	.	.	.
COc1cc(C#Cc2c(-c3cncn3C)n(C)c3ccc(-c4ccc5[nH]ccc5c4)cc23)cc(OC)c1	?	.	-0.1%	-4.7%	?	17.8%
Cn1cc(Cl)c(C(=O)Nc2cccc(Cl)c2Cl)n1	0.4%	56.2%	-0.6%	25.6%	?	18.2%
Cc1nnc(SCC(=O)Nc2cccc(S(=O)(=O)NC3=NCCCCC3)c2)n1Cc1ccccc1	-3.4%	-1.1%	-0.1%	-0.9%	4.2%	-2.0%
CCOc1ccccc1-n1nnnc1SCC(=O)NC(=O)NCc1ccco1	4.4%	1.7%	-10.0%	-1.0%	25.9µM*	8.1%
Cc1nn(C)c2c1c(-c1ccccc1)cc(=O)n2Cc1ccc(Cl)cc1	-4.0%	.	.	.	.	.
COC(=O)c1ccccc1NCC(=O)c1ccc(OC)cc1	?	.	6.7%	29.1%	?	?
Cc1ccccc1-n1c(C)nnc1SCc1nc2ccccc2s1	4.78µM*	2.4%	?	27.6%	?	14.6%
COc1ccc2c(c1)O[C@@H](c1ccc3c(c1)OCO3)[C@H](OC(=O)Nc1ccc(OC(F)F)cc1)C2=O	.	8.1%	.	.	.	.
Cc1ccc(C)c(-c2nc3cc(N)ccc3o2)c1	13.5µM*	11.2µM*	10.3µM*	?	?	20.2%
COC(=O)c1cccc(NC(=O)/C=C/c2ccc([N+](=O)[O-])cc2)c1	2.39µM*	-10.1%	-3.8%	1.7%	?	8.0%
Cc1ccc(C)c(N2C(=N)S/C(=C\c3ccc(-c4ccccc4C(=O)O)o3)C2=O)c1	?	12.0%	1.9%	-1.6%	6.0%	1.7%
CCCSc1ncnc2c1oc1ccccc12	15.1µM*	-1.6%	17.3%	16.1%	?	3.0%
Cc1ccc(NC(=S)NNC(=O)c2cccc([N+](=O)[O-])c2)cc1Cl	19µM*	.	-6.5%	-2.3%	?	1.4%
COc1ccc(OC)c(/C=N/NC(=O)c2cc3c(OC)cccc3[nH]2)c1	?	.	-3.7%	3.2%	0.4%	8.2%
Cn1cc(C(=O)NCC2COc3ccccc3O2)c(=O)c2cc(S(=O)(=O)N3CCCCC3)ccc21 (stereo not given)	10.6%	19.6%	-8.0%	-4.5%	18.4µM*	-0.4%
CC(=O)Nc1ccc(-c2cc(-c3ccc(NC(C)=O)cc3)nc(-c3ccccc3)n2)cc1	0.7%	-0.2%	-0.2%	-3.1%	-2.0%	-11.6%
CC(=Nc1ccccc1)C1=C(O)COC1=O	-0.1%	-11.3%	3.2%	-2.6%	-4.1%	-3.3%
COc1cc(NS(=O)(=O)c2ccc(N/C=C(\C#N)c3nc4ccccc4o3)cc2)nc(OC)n1	2.8%	27.1%	-1.1%	-5.9%	7.6%	-3.6%
CCCCNc1c(-c2ccc(SC3CCCCC3)cc2)nc2ccccn12	4.78µM*	.	10.3µM*	3.98µM*	?	2.82µM*
COc1ccc(C)cc1NC(=O)c1cc2c(s1)CCC2	15.1µM*	?	12.8%	?	?	0.8%
CCCCN=C1NN=C(c2ccc(C)c(C)c2)CS1	23.9µM*	14.1µM*	13.2%	1.58µM*	?	2.82µM*
O=C(O)CCC(=O)c1ccc2c(c1)OCCO2	-13.9%	11.9%	0.3%	6.4%	23.8%	0.7%
